# Measured values as given in PMC8384837, “Expanding the binding specificity for RNA recognition by a PUF domain”.
# Legend:
# Test in all cases: yeast three-hybrid, YBZ-1, SC-Leu-His + 0.5 mM 3-AT, 4 days
# Conditions in all cases: tags: N-Gal4 AD-HA kept; label: inside an RPR1-promoter hybrid RNA with tandem MS2 sites; ssRNA
# PUM1 PUF domain R5-KGE = PUM1 PUF domain R5-KGE (Homo sapiens, UniProt Q14671 828-1176, C1007K;R1008G;Q1011E)
# In short: (§1)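 The interaction score is the logarithmic change in variant frequency from input to selection. It uses log2, with a pseudocount of 1 for absent variants, and frequencies came from PCR-amplified, Illumina-sequenced repeat regions. The libraries were Pumilio-1 PUF domains randomized at the three base-contacting residues per repeat, co-expressed with matching RNA elements in strain YBZ-1 (LexA–MS2 coat fusion, HIS3 reporter). Plating lasted four days on SC-Leu (input) or SC-Leu-His + 0.5 mM 3-AT (selection).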
# PUM1 PUF domain R5-RYA = PUM1 PUF domain R5-RYA (Homo sapiens, UniProt Q14671 828-1176, C1007R;R1008Y;Q1011A)
# In short: as §1
# PUM1 PUF domain R3-ARS = PUM1 PUF domain R3-ARS (Homo sapiens, UniProt Q14671 828-1176, C935A;Q939S)
# In short: as §1
# PUM1 PUF domain R3-RAF = PUM1 PUF domain R3-RAF (Homo sapiens, UniProt Q14671 828-1176, C935R;R936A;Q939F)
# In short: as §1
# PUM1 PUF domain R5-GTQ = PUM1 PUF domain R5-GTQ (Homo sapiens, UniProt Q14671 828-1176, C1007G;R1008T)
# In short: as §1
# PUM1 PUF domain R7-RSV = PUM1 PUF domain R7-RSV (Homo sapiens, UniProt Q14671 828-1176, S1079R;N1080S;E1083V)
# In short: as §1
# PUM1 PUF domain R7-LNG = PUM1 PUF domain R7-LNG (Homo sapiens, UniProt Q14671 828-1176, S1079L;E1083G)
# In short: as §1
# PUM1 PUF domain R6-IFM = target: T1, PUM1 PUF domain R6-IFM (Homo sapiens, UniProt Q14671 828-1176, N1043I;Y1044F;Q1047M)
# T1 sequence: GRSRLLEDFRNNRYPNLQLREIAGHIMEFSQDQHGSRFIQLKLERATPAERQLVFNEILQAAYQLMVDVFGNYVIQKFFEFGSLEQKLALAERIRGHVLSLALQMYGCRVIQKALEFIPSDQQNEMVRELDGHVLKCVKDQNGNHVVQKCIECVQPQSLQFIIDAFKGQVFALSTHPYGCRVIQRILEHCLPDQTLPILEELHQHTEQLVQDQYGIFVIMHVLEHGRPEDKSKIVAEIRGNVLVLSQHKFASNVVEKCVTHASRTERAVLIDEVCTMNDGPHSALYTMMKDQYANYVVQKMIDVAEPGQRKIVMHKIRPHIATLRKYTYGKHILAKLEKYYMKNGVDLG
# In short: as §1
# PUM1 PUF domain R1-RGV = PUM1 PUF domain R1-RGV (Homo sapiens, UniProt Q14671 828-1176, S863R;R864G;Q867V)
# In short: as §1
# PUM1 PUF domain R1-HWR = PUM1 PUF domain R1-HWR (Homo sapiens, UniProt Q14671 828-1176, S863H;R864W;Q867R)
# In short: as §1
# PUM1 PUF domain R4-PHS = PUM1 PUF domain R4-PHS (Homo sapiens, UniProt Q14671 828-1176, N971P;Q975S)
# In short: as §1
# PUM1 PUF domain R4-API = PUM1 PUF domain R4-API (Homo sapiens, UniProt Q14671 828-1176, N971A;H972P;Q975I)
# In short: as §1
# PUM1 PUF domain R4-DRG = PUM1 PUF domain R4-DRG (Homo sapiens, UniProt Q14671 828-1176, N971D;H972R;Q975G)
# In short: as §1
# PUM1 PUF domain R8-QWC = PUM1 PUF domain R8-QWC (Homo sapiens, UniProt Q14671 828-1176, N1122Q;Y1123W;Q1126C)
# In short: as §1
# PUM1 PUF domain R2-LWA = PUM1 PUF domain R2-LWA (Homo sapiens, UniProt Q14671 828-1176, N899L;Y900W;Q903A)
# In short: as §1
# PUM1 PUF domain R8-MFR = PUM1 PUF domain R8-MFR (Homo sapiens, UniProt Q14671 828-1176, N1122M;Y1123F;Q1126R)
# In short: as §1
# PUM1 PUF domain R4-THL = PUM1 PUF domain R4-THL (Homo sapiens, UniProt Q14671 828-1176, N971T;Q975L)
# In short: as §1
# PUM1 PUF domain R3-PWN = PUM1 PUF domain R3-PWN (Homo sapiens, UniProt Q14671 828-1176, C935P;R936W;Q939N)
# In short: as §1
# PUM1 PUF domain R2-RRH = PUM1 PUF domain R2-RRH (Homo sapiens, UniProt Q14671 828-1176, N899R;Y900R;Q903H)
# In short: as §1
# PUM1 PUF domain R7-KRC = PUM1 PUF domain R7-KRC (Homo sapiens, UniProt Q14671 828-1176, S1079K;N1080R;E1083C)
# In short: as §1
sequence,measurement,setting,value
GGCUAGAACUAGUGGAUCCCCCGGCGCCCGGCGGCUCGAGCCCGGGUAAGUGUCAAUAGUCUGCAUGCCGCCGGGCGCCAUGCCUGCAGGUCGACUCUAGAAAACAUG,binding signal,PUM1 PUF domain R5-KGE,5.15 log2 enrichment (interaction score)
same,binding signal,PUM1 PUF domain R5-RYA,4.95 log2 enrichment (interaction score)
GGCUAGAACUAGUGGAUCCCCCGGCGCCCGGCGGCUCGAGCCCGGGUAAGUGUAAUUAGUCUGCAUGCCGCCGGGCGCCAUGCCUGCAGGUCGACUCUAGAAAACAUG,binding signal,PUM1 PUF domain R3-ARS,1.78 log2 enrichment (interaction score)
same,binding signal,PUM1 PUF domain R3-RAF,3.3 log2 enrichment (interaction score)
GGCUAGAACUAGUGGAUCCCCCGGCGCCCGGCGGCUCGAGCCCGGGUAAGUGUUAAUAGUCUGCAUGCCGCCGGGCGCCAUGCCUGCAGGUCGACUCUAGAAAACAUG,binding signal,PUM1 PUF domain R5-GTQ,2.42 log2 enrichment (interaction score)
same,binding signal,PUM1 PUF domain R5-RYA,4.8 log2 enrichment (interaction score)
GGCUAGAACUAGUGGAUCCCCCGGCGCCCGGCGGCUCGAGCCCGGGUAAGUUUAAAUAGUCUGCAUGCCGCCGGGCGCCAUGCCUGCAGGUCGACUCUAGAAAACAUG,binding signal,PUM1 PUF domain R7-RSV,2.32 log2 enrichment (interaction score)
same,binding signal,PUM1 PUF domain R7-LNG,6.18 log2 enrichment (interaction score)
GGCUAGAACUAGUGGAUCCCCCGGCGCCCGGCGGCUCGAGCCCGGGUAAGUGAAAAUAGUCUGCAUGCCGCCGGGCGCCAUGCCUGCAGGUCGACUCUAGAAAACAUG,binding signal,PUM1 PUF domain R6-IFM,6.96 log2 enrichment (interaction score)
GGCUAGAACUAGUGGAUCCCCCGGCGCCCGGCGGCUCGAGCCCGGGUAAGUGUAAAUUGUCUGCAUGCCGCCGGGCGCCAUGCCUGCAGGUCGACUCUAGAAAACAUG,binding signal,PUM1 PUF domain R1-RGV,2.5 log2 enrichment (interaction score)
same,binding signal,PUM1 PUF domain R1-HWR,3.32 log2 enrichment (interaction score)
GGCUAGAACUAGUGGAUCCCCCGGCGCCCGGCGGCUCGAGCCCGGGUAAGUGUAAAUAGUCUGCAUGCCGCCGGGCGCCAUGCCUGCAGGUCGACUCUAGAAAACAUG,binding signal,PUM1 PUF domain R4-PHS,5.43 log2 enrichment (interaction score)
same,binding signal,PUM1 PUF domain R4-API,3.05 log2 enrichment (interaction score)
same,binding signal,PUM1 PUF domain R3-ARS,4.04 log2 enrichment (interaction score)
same,binding signal,PUM1 PUF domain R4-DRG,2.71 log2 enrichment (interaction score)
same,binding signal,PUM1 PUF domain R5-GTQ,2.12 log2 enrichment (interaction score)
same,binding signal,PUM1 PUF domain R8-QWC,3 log2 enrichment (interaction score)
same,binding signal,PUM1 PUF domain R2-LWA,1.62 log2 enrichment (interaction score)
same,binding signal,PUM1 PUF domain R8-MFR,3.78 log2 enrichment (interaction score)
same,binding signal,PUM1 PUF domain R5-KGE,2.24 log2 enrichment (interaction score)
same,binding signal,PUM1 PUF domain R4-THL,4.66 log2 enrichment (interaction score)
same,binding signal,PUM1 PUF domain R5-RYA,1.12 log2 enrichment (interaction score)
same,binding signal,PUM1 PUF domain R3-PWN,2.55 log2 enrichment (interaction score)
GGCUAGAACUAGUGGAUCCCCCGGCGCCCGGCGGCUCGAGCCCGGGUAAGUGUAAAAAGUCUGCAUGCCGCCGGGCGCCAUGCCUGCAGGUCGACUCUAGAAAACAUG,binding signal,PUM1 PUF domain R2-RRH,0.36 log2 enrichment (interaction score)
same,binding signal,PUM1 PUF domain R2-LWA,6.09 log2 enrichment (interaction score)
GGCUAGAACUAGUGGAUCCCCCGGCGCCCGGCGGCUCGAGCCCGGGUAAGUGUAAGUAGUCUGCAUGCCGCCGGGCGCCAUGCCUGCAGGUCGACUCUAGAAAACAUG,binding signal,PUM1 PUF domain R3-ARS,0.93 log2 enrichment (interaction score)
GGCUAGAACUAGUGGAUCCCCCGGCGCCCGGCGGCUCGAGCCCGGGUAAGUGUAAAGAGUCUGCAUGCCGCCGGGCGCCAUGCCUGCAGGUCGACUCUAGAAAACAUG,binding signal,PUM1 PUF domain R2-RRH,3.09 log2 enrichment (interaction score)
same,binding signal,PUM1 PUF domain R2-LWA,2.94 log2 enrichment (interaction score)
GGCUAGAACUAGUGGAUCCCCCGGCGCCCGGCGGCUCGAGCCCGGGUAAGUGUAUAUAGUCUGCAUGCCGCCGGGCGCCAUGCCUGCAGGUCGACUCUAGAAAACAUG,binding signal,PUM1 PUF domain R4-PHS,7.03 log2 enrichment (interaction score)
GGCUAGAACUAGUGGAUCCCCCGGCGCCCGGCGGCUCGAGCCCGGGUAAGUGUAAAUCGUCUGCAUGCCGCCGGGCGCCAUGCCUGCAGGUCGACUCUAGAAAACAUG,binding signal,PUM1 PUF domain R1-RGV,2.51 log2 enrichment (interaction score)
same,binding signal,PUM1 PUF domain R1-HWR,5.91 log2 enrichment (interaction score)
GGCUAGAACUAGUGGAUCCCCCGGCGCCCGGCGGCUCGAGCCCGGGUAAGUCUAAAUAGUCUGCAUGCCGCCGGGCGCCAUGCCUGCAGGUCGACUCUAGAAAACAUG,binding signal,PUM1 PUF domain R7-KRC,4.66 log2 enrichment (interaction score)
same,binding signal,PUM1 PUF domain R7-RSV,1.68 log2 enrichment (interaction score)
GGCUAGAACUAGUGGAUCCCCCGGCGCCCGGCGGCUCGAGCCCGGGUAAGCGUAAAUAGUCUGCAUGCCGCCGGGCGCCAUGCCUGCAGGUCGACUCUAGAAAACAUG,binding signal,PUM1 PUF domain R8-QWC,2.08 log2 enrichment (interaction score)
same,binding signal,PUM1 PUF domain R8-MFR,5.35 log2 enrichment (interaction score)
